# Reference: PubChem BioAssay AID1159580 (chemical genetic matrix, 2015)
# Hit rate of the full screen: of about 5,500 compounds, about 2,000 (36%) were called active. About 18% were inconclusive and are not listed. Some of the results follow. Values without a mark were called inactive. Rule as the data show it: active = normalized growth mostly below about 0.91 (no sharp cut-off); inconclusive = no clear call, values can overlap the other calls; inactive = mostly above about 0.92.
# Test: chemical genetic growth profiling, strain panel (AID 1159580);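 also: tested at 20 µM; growth read once vehicle control cultures reached saturation at 30 °C; 1 = growth at the plate median or of vehicle wells; lower values mean less growth of the strain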
# Conditions: growth OD
smiles,measurement,setting,value
COc1ccc2c(c1C(C)C)CCC1C(C)(C)C(=O)CCC21C (stereo unspecified),normalized growth,"S. cerevisiae deletion strains, locus YAL013W, strain DEP1, stronger effect = lower value",1
same,normalized growth,"S. cerevisiae deletion strains, locus YBR021W, strain FUR4, stronger effect = lower value",1
same,normalized growth,"S. cerevisiae deletion strains, locus YBR229C, strain ROT2, stronger effect = lower value",0.988
same,normalized growth,"S. cerevisiae deletion strains, locus YCL029C, strain bik1, stronger effect = lower value",0.955
same,normalized growth,"S. cerevisiae deletion strains, locus YDL035C, strain GPR1, stronger effect = lower value",0.972
same,normalized growth,"S. cerevisiae deletion strains, locus YDL074C, strain BRE1, stronger effect = lower value",0.969
same,normalized growth,"S. cerevisiae deletion strains, locus YDL101C, strain DUN1, stronger effect = lower value",0.996
same,normalized growth,"S. cerevisiae deletion strains, locus YDL134C, strain PPH21, stronger effect = lower value",0.976
same,normalized growth,"S. cerevisiae deletion strains, locus YDL185W, strain tfp1, stronger effect = lower value",0.982
same,normalized growth,"S. cerevisiae deletion strains, locus YDL192W, strain arf1, stronger effect = lower value",0.974
same,normalized growth,"S. cerevisiae deletion strains, locus YDR101C, strain arx1, stronger effect = lower value",0.981
same,normalized growth,"S. cerevisiae deletion strains, locus YDR150W, strain NUM1, stronger effect = lower value",0.96
same,normalized growth,"S. cerevisiae deletion strains, locus YDR162C, strain NBP2, stronger effect = lower value",0.983
same,normalized growth,"S. cerevisiae deletion strains, locus YDR318W, strain mcm21, stronger effect = lower value",0.968
same,normalized growth,"S. cerevisiae deletion strains, locus YDR388W, stronger effect = lower value",0.977
same,normalized growth,"S. cerevisiae deletion strains, locus YDR502C, strain sam2, stronger effect = lower value",0.982
same,normalized growth,"S. cerevisiae deletion strains, locus YEL061C, strain CIN8, stronger effect = lower value",0.988
same,normalized growth,"S. cerevisiae deletion strains, locus YER110C, stronger effect = lower value",0.982
same,normalized growth,"S. cerevisiae deletion strains, locus YER155C, strain BEM2, stronger effect = lower value",0.991
same,normalized growth,"S. cerevisiae deletion strains, locus YER167W, strain BCK2, stronger effect = lower value",0.95
same,normalized growth,"S. cerevisiae deletion strains, locus YGL078C, strain dbp3, stronger effect = lower value",0.977
same,normalized growth,"S. cerevisiae deletion strains, locus YGL086W, strain mad1, stronger effect = lower value",0.961
same,normalized growth,"S. cerevisiae deletion strains, locus YGL248W, strain PDE1, stronger effect = lower value",0.976
same,normalized growth,"S. cerevisiae deletion strains, locus YGR078C, strain PAC10, stronger effect = lower value",1
same,normalized growth,"S. cerevisiae deletion strains, locus YGR135W, strain pre9, stronger effect = lower value",0.984
same,normalized growth,"S. cerevisiae deletion strains, locus YGR229C, strain SMI1, stronger effect = lower value",0.974
same,normalized growth,"S. cerevisiae deletion strains, locus YGR252W, strain gcn5, stronger effect = lower value",0.98
same,normalized growth,"S. cerevisiae deletion strains, locus YHR030C, strain SLT2, stronger effect = lower value",0.979
same,normalized growth,"S. cerevisiae deletion strains, locus YHR079C, strain IRE1 (second series), stronger effect = lower value",0.96
same,normalized growth,"S. cerevisiae deletion strains, locus YHR094C, strain hxt1, stronger effect = lower value",0.974
same,normalized growth,"S. cerevisiae deletion strains, locus YHR129C, strain ARP1, stronger effect = lower value",0.983
same,normalized growth,"S. cerevisiae deletion strains, locus YHR200W, strain rpn10, stronger effect = lower value",0.955
same,normalized growth,"S. cerevisiae deletion strains, locus YIL066C, strain RNR3, stronger effect = lower value",0.979
same,normalized growth,"S. cerevisiae deletion strains, locus YIL073C, strain SPO22, stronger effect = lower value",0.921
same,normalized growth,"S. cerevisiae deletion strains, locus YIL125W, strain kgd1, stronger effect = lower value",0.971
same,normalized growth,"S. cerevisiae deletion strains, locus YIR030C, strain dcg1, stronger effect = lower value",0.97
same,normalized growth,"S. cerevisiae deletion strains, locus YJL095W, strain BCK1, stronger effect = lower value",0.954
same,normalized growth,"S. cerevisiae deletion strains, locus YJL134W, strain LCB3, stronger effect = lower value",0.983
same,normalized growth,"S. cerevisiae deletion strains, locus YJL168C, strain set2, stronger effect = lower value",0.984
same,normalized growth,"S. cerevisiae deletion strains, locus YJL187C, strain SWE1 (second series), stronger effect = lower value",0.986
same,normalized growth,"S. cerevisiae deletion strains, locus YJR043C, strain POL32, stronger effect = lower value",0.962
same,normalized growth,"S. cerevisiae deletion strains, locus YJR075W, strain HOC1, stronger effect = lower value",1
same,normalized growth,"S. cerevisiae deletion strains, locus YKL009W, strain mrt4, stronger effect = lower value",0.966
same,normalized growth,"S. cerevisiae deletion strains, locus YKL068W, stronger effect = lower value",0.976
same,normalized growth,"S. cerevisiae deletion strains, locus YKL085W, strain MDH1 (second series), stronger effect = lower value",0.967
same,normalized growth,"S. cerevisiae deletion strains, locus YKL085W, strain MDH1, stronger effect = lower value",0.967
same,normalized growth,"S. cerevisiae deletion strains, locus YKL190W, strain CNB1, stronger effect = lower value",0.988
same,normalized growth,"S. cerevisiae deletion strains, locus YKR001C, strain vps1, stronger effect = lower value",0.979
same,normalized growth,"S. cerevisiae deletion strains, locus YLR039C, strain RIC1, stronger effect = lower value",0.995
same,normalized growth,"S. cerevisiae deletion strains, locus YLR058C, strain SHM2, stronger effect = lower value",0.981
same,normalized growth,"S. cerevisiae deletion strains, locus YLR102C, strain apc9, stronger effect = lower value",0.978
same,normalized growth,"S. cerevisiae deletion strains, locus YLR262C, strain YPT6, stronger effect = lower value",0.994
same,normalized growth,"S. cerevisiae deletion strains, locus YLR268W, strain sec22, stronger effect = lower value",0.995
same,normalized growth,"S. cerevisiae deletion strains, locus YLR330W, strain CHS5, stronger effect = lower value",0.985
same,normalized growth,"S. cerevisiae deletion strains, locus YLR342W, strain FKS1 (second series), stronger effect = lower value",0.973
same,normalized growth,"S. cerevisiae deletion strains, locus YLR371W, strain rom2, stronger effect = lower value",0.979
same,normalized growth,"S. cerevisiae deletion strains, locus YLR418C, strain cdc73, stronger effect = lower value",0.946
same,normalized growth,"S. cerevisiae deletion strains, locus YML016C, strain PPZ1, stronger effect = lower value",0.978
same,normalized growth,"S. cerevisiae deletion strains, locus YML032C, strain rad52, stronger effect = lower value",0.964
same,normalized growth,"S. cerevisiae deletion strains, locus YML124C, strain tub3, stronger effect = lower value",0.961
same,normalized growth,"S. cerevisiae deletion strains, locus YMR078C, strain ctf18, stronger effect = lower value",0.96
same,normalized growth,"S. cerevisiae deletion strains, locus YMR223W, strain ubp8, stronger effect = lower value",0.959
same,normalized growth,"S. cerevisiae deletion strains, locus YMR263W, strain SAP30, stronger effect = lower value",1.01
same,normalized growth,"S. cerevisiae deletion strains, locus YMR307W, strain GAS1, stronger effect = lower value",0.84
same,normalized growth,"S. cerevisiae deletion strains, locus YNL067W, strain RPL9B, stronger effect = lower value",1.01
same,normalized growth,"S. cerevisiae deletion strains, locus YNL128W, strain TEP1, stronger effect = lower value",1.01
same,normalized growth,"S. cerevisiae deletion strains, locus YNL153C, strain GIM3, stronger effect = lower value",1
same,normalized growth,"S. cerevisiae deletion strains, locus YNL233W, strain BNI4, stronger effect = lower value",0.98
same,normalized growth,"S. cerevisiae deletion strains, locus YNL250W, strain rad50, stronger effect = lower value",0.972
same,normalized growth,"S. cerevisiae deletion strains, locus YNL271C, strain bni1, stronger effect = lower value",0.977
same,normalized growth,"S. cerevisiae deletion strains, locus YNL298W, strain CLA4, stronger effect = lower value",0.982
same,normalized growth,"S. cerevisiae deletion strains, locus YNL307C, strain MCK1, stronger effect = lower value",0.854 (active)
same,normalized growth,"S. cerevisiae deletion strains, locus YNL322C, strain KRE1, stronger effect = lower value",0.992
same,normalized growth,"S. cerevisiae deletion strains, locus YNR052C, strain pop2, stronger effect = lower value",0.991
same,normalized growth,"S. cerevisiae deletion strains, locus YOL006C, strain TOP1, stronger effect = lower value",0.896
same,normalized growth,"S. cerevisiae deletion strains, locus YOL012C, strain htz1",1.19
same,normalized growth,"S. cerevisiae deletion strains, locus YOL147C, strain pex11, stronger effect = lower value",0.975
same,normalized growth,"S. cerevisiae deletion strains, locus YOR061W, strain CKA2, stronger effect = lower value",0.977
same,normalized growth,"S. cerevisiae deletion strains, locus YOR069W, strain VPS5, stronger effect = lower value",0.983
same,normalized growth,"S. cerevisiae deletion strains, locus YOR136W, strain idh2, stronger effect = lower value",0.981
same,normalized growth,"S. cerevisiae deletion strains, locus YOR144C, strain elg1, stronger effect = lower value",0.978
same,normalized growth,"S. cerevisiae deletion strains, locus YOR184W, strain ser1, stronger effect = lower value",0.899
same,normalized growth,"S. cerevisiae deletion strains, locus YOR316C, strain cot1, stronger effect = lower value",0.967
same,normalized growth,"S. cerevisiae deletion strains, locus YPL055C, strain LGE1, stronger effect = lower value",1.01
same,normalized growth,"S. cerevisiae deletion strains, locus YPL241C, strain CIN2, stronger effect = lower value",0.984
same,normalized growth,"S. cerevisiae deletion strains, locus YPR119W, strain clb2, stronger effect = lower value",0.971
same,normalized growth,"S. cerevisiae deletion strains, locus YPR141C, strain kar3, stronger effect = lower value",0.97
same,normalized growth,"S. cerevisiae deletion strains, locus YPR163C, strain tif3, stronger effect = lower value",0.984
same,normalized growth,"S. cerevisiae deletion strains, locus YPR167C, strain met16, stronger effect = lower value",0.97
same,normalized growth,"S. cerevisiae deletion strains, strain wtn01, stronger effect = lower value",0.975
same,normalized growth,"S. cerevisiae strains, strain wild type, stronger effect = lower value",0.998
